# Shown is part of a subset that was picked to be rich in the strongest signals.
# B1: AT1G80310(18) (Arabidopsis thaliana), Q0WP36 (protein)
# chain: METTTTPLLPGDRSRCGWLRRRLRLKNPLSSELSGAVGDLGTFIPIVLTLTLVSNLDLSTTLIFTGFYNIATGLLFDIPMPVQPMKSIAAVAVSESPHLTPSQIAAAGASTAATLLLLGATGAMSFLYNIIPLPVVRGVQLSQGLQFAFTAIKYVRFNYDTATLKPSSSPRIWLGLDGLILALAALLFIILSTGSGNDREAEDGDLAETSSNESQSRRRRLRLLSSIPSALIVFALGLVLCFIRDPSIFKDLKFGPSKFHILRISWDDWKIGFLRAAIPQIPLSVLNSVIAVCKLSNDLFDKELSATTVSISVGVMNLIGCWFGAMPVCHGAGGLAGQYRFGARSGLSVIFLGIGKLIVGLVFGNSFVRILSQFPIGILGVLLLFAGIELAMASKDMNSKEDSFIMLVCAAVSMTGSSAALGFGCGVVLYLLLKLRTLDCSSVTLFSRSSDESQVDSEAAPRDV
# Legend:
# Test in all cases: glycan array binding signal (z-score within array); higher = stronger binding
# Settings in all cases: glycan notation: IUPAC condensed, linker removed
# [1] = target: Gal(b1-4)GlcNAc(b1-3)Gal(b1-4)GlcNAc(b1-6)[Gal(b1-3)]GalNAc
# Procedure, shortened: (§1)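 The binding signal is a Z-score computed within each array. Data were drawn from 3228 arrays in the Consortium for Functional Glycomics database, restricted to those with a known protein sequence. Scores were averaged over arrays of the same protein sequence at different concentrations or buffers, and over linkers, and negative values can be taken as non-binding.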
# [2] = target: Gal3S(b1-4)[Fuc(a1-3)]GlcNAc6S
# Procedure, shortened: as §1
# Gal3S6S(b1-4)GlcNAc6S = target: Gal3S6S(b1-4)GlcNAc6S
# Procedure, shortened: as §1
# Gal6P(b1-4)GlcNAc = target: Gal6P(b1-4)GlcNAc
# Procedure, shortened: as §1
# GalNAc(b1-4)GlcNAc = target: GalNAc(b1-4)GlcNAc
# Procedure, shortened: as §1
# GalNAc4S6S(b1-4)GlcNAc = target: GalNAc4S6S(b1-4)GlcNAc
# Procedure, shortened: as §1
# GalNAc6S(b1-4)GlcNAc = target: GalNAc6S(b1-4)GlcNAc
# Procedure, shortened: as §1
# Glc(b1-4)Glc = target: Glc(b1-4)Glc
# Procedure, shortened: as §1
# [3] = target: GlcNAc(a1-4)Gal(b1-4)GlcNAc
# Procedure, shortened: as §1
# [4] = target: GlcNAc(a1-4)Gal(b1-4)GlcNAc(b1-3)Gal(b1-4)GlcNAc(b1-3)Gal(b1-4)GlcNAc
# Procedure, shortened: as §1
# [5] = target: GlcNAc(b1-3)Gal(b1-4)GlcNAc(b1-3)Gal(b1-4)GlcNAc
# Procedure, shortened: as §1
# [6] = target: GlcNAc(b1-3)Gal(b1-4)GlcNAc(b1-3)Gal(b1-4)GlcNAc(b1-2)Man(a1-3)[GlcNAc(b1-3)Gal(b1-4)GlcNAc(b1-3)Gal(b1-4)GlcNAc(b1-2)Man(a1-6)]Man(b1-4)GlcNAc(b1-4)[Fuc(a1-6)]GlcNAc
# Procedure, shortened: as §1
# [7] = target: GlcNAc(b1-6)Gal(b1-4)GlcNAc
# Procedure, shortened: as §1
# [8] = target: GlcNAc6S(b1-3)Gal(b1-4)GlcNAc
# Procedure, shortened: as §1
# [9] = target: Man(a1-2)Man(a1-3)[Man(a1-2)Man(a1-6)]Man
# Procedure, shortened: as §1
# [10] = target: Man(a1-2)Man(a1-6)[Man(a1-3)]Man(a1-6)[Man(a1-2)Man(a1-2)Man(a1-3)]Man
# Procedure, shortened: as §1
# [11] = target: Man(a1-3)[Man(a1-6)]Man(b1-4)GlcNAc(b1-4)[Fuc(a1-6)]GlcNAc
# Procedure, shortened: as §1
# [12] = target: Neu5Ac(a2-3)Gal(b1-3)GalNAc
# Procedure, shortened: as §1
# [13] = target: Neu5Ac(a2-3)Gal(b1-3)GalNAc(b1-4)[Neu5Ac(a2-3)]Gal(b1-4)Glc
# Procedure, shortened: as §1
# [14] = target: Neu5Ac(a2-3)Gal(b1-3)GalNAc(b1-4)[Neu5Ac(a2-8)Neu5Ac(a2-3)]Gal(b1-4)Glc
# Procedure, shortened: as §1
# [15] = target: Neu5Ac(a2-3)Gal(b1-4)GlcNAc(b1-2)Man(a1-3)[Neu5Ac(a2-3)Gal(b1-4)GlcNAc(b1-2)Man(a1-6)]Man(b1-4)GlcNAc(b1-4)[Fuc(a1-6)]GlcNAc
# Procedure, shortened: as §1
# [16] = target: Neu5Ac(a2-3)Gal(b1-4)GlcNAc(b1-3)Gal(b1-4)GlcNAc
# Procedure, shortened: as §1
# [17] = target: Neu5Ac(a2-6)Gal(b1-4)GlcNAc(b1-2)Man
# Procedure, shortened: as §1
# [18] = target: Neu5Ac(a2-6)Gal(b1-4)GlcNAc(b1-2)Man(a1-6)[Man(a1-3)]Man(b1-4)GlcNAc(b1-4)GlcNAc
# Procedure, shortened: as §1
# [19] = target: Neu5Ac(a2-6)Gal(b1-4)GlcNAc(b1-3)Gal(b1-3)GlcNAc
# Procedure, shortened: as §1
# [20] = target: Neu5Ac(a2-6)GalNAc(b1-4)GlcNAc6S
# Procedure, shortened: as §1
# [21] = target: Neu5Ac(a2-8)Neu5Ac(a2-3)Gal(b1-3)GalNAc(b1-4)[Neu5Ac(a2-3)]Gal(b1-4)Glc
# Procedure, shortened: as §1
# [22] = target: Neu5Ac(a2-8)Neu5Ac(a2-8)Neu5Ac(a2-8)Neu5Ac(a2-3)[GalNAc(b1-4)]Gal(b1-4)Glc
# Procedure, shortened: as §1
# [23] = target: Neu5Ac9Ac(a2-3)Gal(b1-3)GlcNAc
# Procedure, shortened: as §1
# Neu5Gc(a2-6)GalNAc = target: Neu5Gc(a2-6)GalNAc
# Procedure, shortened: as §1
binder,measurement,setting,value
B1,glycan array binding signal (z-score),[1],-0.516
same,glycan array binding signal (z-score),[2],-0.286
same,glycan array binding signal (z-score),Gal3S6S(b1-4)GlcNAc6S,0.953
same,glycan array binding signal (z-score),Gal6P(b1-4)GlcNAc,0.119
same,glycan array binding signal (z-score),GalNAc(b1-4)GlcNAc,3.09
same,glycan array binding signal (z-score),GalNAc4S6S(b1-4)GlcNAc,3.56
same,glycan array binding signal (z-score),GalNAc6S(b1-4)GlcNAc,2.89
same,glycan array binding signal (z-score),Glc(b1-4)Glc,1.3
same,glycan array binding signal (z-score),[3],-0.622
same,glycan array binding signal (z-score),[4],0.229
same,glycan array binding signal (z-score),[5],-0.512
same,glycan array binding signal (z-score),[6],1.31
same,glycan array binding signal (z-score),[7],-0.608
same,glycan array binding signal (z-score),[8],0.436
same,glycan array binding signal (z-score),[9],-0.796
same,glycan array binding signal (z-score),[10],-0.243
same,glycan array binding signal (z-score),[11],-0.517
same,glycan array binding signal (z-score),[12],0.654
same,glycan array binding signal (z-score),[13],-0.383
same,glycan array binding signal (z-score),[14],4.16
same,glycan array binding signal (z-score),[15],-0.895
same,glycan array binding signal (z-score),[16],-0.967
same,glycan array binding signal (z-score),[17],-0.534
same,glycan array binding signal (z-score),[18],-0.892
same,glycan array binding signal (z-score),[19],-0.646
same,glycan array binding signal (z-score),[20],-0.543
same,glycan array binding signal (z-score),[21],-0.86
same,glycan array binding signal (z-score),[22],-0.09
same,glycan array binding signal (z-score),[23],-0.052
same,glycan array binding signal (z-score),Neu5Gc(a2-6)GalNAc,0.551
